This passage reports sensor-assay potency score (higher = more potent) results from the OligoGym collection.
Note: reference of the scale not given here.

In the first experiment the target is TRPV1. Kind of experiment: pooled miR-30 sensor sort-seq; sequence = guide strand. The following applies: shRNA.
Turning to TAACTCGGAAATAGTCTCCAGT, the sensor-assay potency score (higher = more potent) was 0.133.
The sequence ATGTAGACAAACATGAAACGGC yielded a sensor-assay potency score (higher = more potent) of -0.484.
The same measure, in the same setting: next, TAGTAGCTGTCCGTGTAGCTGG: -0.744.
Still for that read-out and setting: the value for TTGAAGTAGAAGATGCGCTTGA was 0.616.
On the same count and under the same terms, the value for TTGAGCAGGAGGATGTAGGTGA was 1.19; that for TCGCAGATAAACTTCCTCGGGC was 0.131.
ATGCTCGTCACAAACTTCGTGT returned a sensor-assay potency score (higher = more potent) of -0.192.
On the same count and under the same terms, the value for TAGTAGAGCATGTTGGTCCAGC was -0.185; that for TTGTCTGTGAGGTGCTTCTTGC was -0.584.
On the same count and under the same terms, the value for TAGCTGTCCGTGTAGCTGGCGT was -0.712.
Still for that read-out and setting: next, TTGGTGTTCCAGGTGGTCCAGT: -0.829.
Sequence TTAAGGAAGCTCTTCTCCGTGT returned a sensor-assay potency score (higher = more potent) of -0.306.

The target of another experiment is TSC1. The description is as above. The following applies: shRNA.
On to TAGCTGTCCAACACTGTCCGGG, for which the sensor-assay potency score (higher = more potent) was -0.0259.
The sequence ATATTTAACAACATCAGCCGAG showed a sensor-assay potency score (higher = more potent) of 0.191.
Regarding TAGATATTGCAGCTTCTTCTTT, the sensor-assay potency score (higher = more potent) was -0.827.
Turning to TAGATATTTCTTCTGTTCCAAA, the sensor-assay potency score (higher = more potent) was -1.26.
Same read-out and setting: next, TGAACTTGCACTCAGACCCTGG: -0.099.
Same read-out and setting: the value for TAGCATGGTTATCAACACCAAG was -0.952; that for TAGAGTGACAGAACCTTTGCTG was 0.691.
The sequence TTCCAGGTAATAATCCACCAAG had a sensor-assay potency score (higher = more potent) of -1.16.
On the same count and under the same terms, next, TATTTAACAACATCAGCCGAGA: -0.654; TATCTTTTTCAATACTATCTTC: -0.463.
